Assay outcomes from PubChem BioAssay.
Hits are enriched below; roughly 16% of the tested compounds scored in any of these assays.
DT40 TDP1 CPT: qHTS for Inhibitors of human tyrosyl-DNA phosphodiesterase 1 (TDP1): qHTS in cells in presence of CPT; chicken DT40 Tdp1-/-;hTDP1 cells + 20 nM CPT, ATP luminescence, 48 h; Potency, µM (series often up to 46.2 µM), for the others: at the highest dose activity change, negative = growth inhibition, usual class: inhibitors; actives 12% (n = 420,000); AID 686979, 2013; also: potency is read from the fitted curve at half-maximal effect; % is scaled to controls: 0 for no effect and ±100 for the full control effect; nearly all actives have a fitted effect of over 55% in size
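Cell growth measured by CellTiter-Glo luminescence after a minimum 48 h, 37 C compound exposure with 20 nM CPT in Tdp1-knockout DT40 cells stably expressing hTDP1, seeded 400/well; qHTS titration format.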
TDP1 block: qHTS Assay for Inhibitors of Tyrosyl-DNA Phosphodiesterase (TDP1); Tyrosyl-DNA phosphodiesterase 1 (Homo sapiens), Q9NUW8; recombinant TDP1, AlphaScreen DNA substrate cleavage; Potency, µM (top dose mostly 130 µM), without a hit: top-dose activity change, negative = inhibition, actives largely listed as inhibitors; actives 0.28% (n = 350,000); also: potency is read from the fitted curve at half-maximal effect; % is scaled to controls: 0 for no effect and ±100 for the full control effect; nearly all actives have a fitted effect of over 40% in size
Target sequence (Q9NUW8 whole entry, looked up): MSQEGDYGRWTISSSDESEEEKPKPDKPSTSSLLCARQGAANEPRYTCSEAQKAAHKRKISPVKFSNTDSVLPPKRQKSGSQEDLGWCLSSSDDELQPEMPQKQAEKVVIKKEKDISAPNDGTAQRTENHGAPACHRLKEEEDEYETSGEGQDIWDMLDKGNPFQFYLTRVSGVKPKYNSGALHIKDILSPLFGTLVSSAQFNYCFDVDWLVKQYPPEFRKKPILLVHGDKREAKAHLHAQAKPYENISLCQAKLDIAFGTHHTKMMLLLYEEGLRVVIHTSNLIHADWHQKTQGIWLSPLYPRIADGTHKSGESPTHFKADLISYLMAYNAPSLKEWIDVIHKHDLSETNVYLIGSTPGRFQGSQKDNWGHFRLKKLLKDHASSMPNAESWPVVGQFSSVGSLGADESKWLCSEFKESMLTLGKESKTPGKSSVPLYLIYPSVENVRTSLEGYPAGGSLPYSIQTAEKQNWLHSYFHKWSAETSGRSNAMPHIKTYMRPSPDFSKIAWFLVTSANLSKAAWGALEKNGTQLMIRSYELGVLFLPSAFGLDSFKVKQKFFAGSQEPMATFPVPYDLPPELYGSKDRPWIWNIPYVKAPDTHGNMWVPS
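Steps: enzyme plus compound, 15 min RT; add biotin/phosphotyrosine-FITC oligonucleotide (15 nM final), react 5 min; add donor/acceptor beads (10 ug/ml final), 10 min; read AlphaScreen. Tdp1 at 1 nM final.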
miR-21 act: qHTS Assay for Modulators of miRNAs and/orActivators of miR-21. 340,000 tested, under 10 active. Potency, µM (top dose mostly 38.3 µM), for inactives: top-dose activity change, positive = activation, hits mostly activators. AID 2288, 2010. HeLa miR-21 FLuc reporter, luciferase, 48 h;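 also: % of control where 0% means no effect; miR-21 action dims this reporter so a rising signal means less miR-21 action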
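Compounds were titrated across several concentrations (up to approximately 40 uM) and incubated 48 hours with HeLa miR-21-FLuc reporter cells (miR-21 target sequence downstream of FLuc, endogenous miR-21). Readout was firefly luciferase luminescence after lytic detection reagent.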
uPA generation: qHTS for Inhibitors of Cell Surface uPA Generation; cell surface uPA generation assay, qHTS; Potency, µM (doses to about 38.3 µM), for inactives: at the highest dose activity change, negative = inhibition, most hits filed as inhibitors; actives 0.31% (n = 330,000); AID 540303, 2011; active = well fitted inhibition curve with a large enough effect; inconclusive = small, poorly fitted or top-dose-only effect; inactive = no such curve, though single readings can be large or run the other way; tested in mouse RAW 264.7 cells; also: potency is read from the fitted curve at half-maximal effect; % is scaled to controls: 0 for no effect and ±100 for the full control effect; nearly all actives have a fitted effect of over 55% in size
DT40 TDP1 no CPT: qHTS for Inhibitors of human tyrosyl-DNA phosphodiesterase 1 (TDP1): qHTS in cells in absence of CPT. DT40 Tdp1-/- hTDP1 cells, no CPT, ATP luminescence, 48 h. Potency, µM (doses to about 46.2 µM), without a hit: at the top dose activity change, negative = growth inhibition, hits mostly inhibitors. actives 15% (n = 420,000). AID 686978, 2013; also: potency is read from the fitted curve at half-maximal effect; % is scaled to controls: 0 for no effect and ±100 for the full control effect; nearly all actives have a fitted effect of over 55% in size
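Compound effects on proliferation are scored in DT40 Tdp1-/-;hTDP1 cells in the absence of CPT. ATP levels (CellTiter-Glo luminescence) are recorded after a ≥48 hr, 37 °C incubation.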
* marks the source's active call; other numbers are inactive results; [ ] = another dose, or the depositor's remark. Unless noted, calls follow the shape of the dose curve; as a rule, active = well fitted curve in the direction sought with a large enough effect; inconclusive = small, poorly fitted or top-dose-only effect, or another doubt; inactive = no such curve, though single readings can be large; an effect the other way counts as inactive or inconclusive.

`CCN(CC)c1ccc(C=Nc2ccc(C)cc2C)c(O)c1` gave DT40 TDP1 CPT -21.9%, TDP1 block 3.6%, miR-21 act -5.1%, uPA generation -3.9% and DT40 TDP1 no CPT -26.9%.
COc1cccc(CN(C(=O)c2oc3ccccc3c2C)C2CCS(=O)(=O)C2)c1 (stereo unspecified) was read as DT40 TDP1 CPT inconclusive, TDP1 block 1.2%, miR-21 act -12.3% and DT40 TDP1 no CPT 20.6µM*.
CCc1nn(C(CC)C(=O)NCc2ccc(OC)c(OC)c2)c(=O)c2cc3oc(C)cc3n12 (stereo unspecified) was read as DT40 TDP1 CPT 16.4µM*, TDP1 block 2.5%, miR-21 act 17.5% and DT40 TDP1 no CPT 9.2µM*.
Screening Cc1cc(C)c(S(=O)(=O)Nc2cc(-c3cn4ccccc4n3)ccc2C)cc1C returned DT40 TDP1 CPT 20.6µM*, TDP1 block 7.0%, miR-21 act 22.1% and DT40 TDP1 no CPT 20.6µM*.
Screening COC(=O)C1=C(C)NC(C)=C(C(=O)OCCCN2CCC(c3ccccc3)(c3ccccc3)CC2)[C@H]1c1cccc([N+](=O)[O-])c1 returned DT40 TDP1 CPT 11.9µM*, TDP1 block 22.9%[56.1 µM] and DT40 TDP1 no CPT 11.9µM*.
For Clc1ccccc1CO/N=C1\CCCc2nonc21 the results were DT40 TDP1 CPT 4.9%, TDP1 block -3.5%, miR-21 act -31.1%, uPA generation -7.0% and DT40 TDP1 no CPT -9.8%.
CCOC(=O)C1=CCC(c2ccc(Cl)cc2)N(S(=O)(=O)c2ccc(C)cc2)C1 (stereo unspecified) was read as DT40 TDP1 CPT 23.1µM* and DT40 TDP1 no CPT 18.4µM*.
`NC(=S)N/N=C/c1ccccc1[N+](=O)[O-]` gave DT40 TDP1 CPT -26.9%, miR-21 act 0.1%, uPA generation -1.8% and DT40 TDP1 no CPT -8.7%.
For CCOc1ccc(S(=O)(=O)N2CCN(C3CC(=O)N(c4cccc(C(C)=O)c4)C3=O)CC2)cc1 (stereo unspecified) the results were DT40 TDP1 CPT -17.7%, uPA generation -1.1% and DT40 TDP1 no CPT -17.5%.
O=C(CSc1oc(-c2ccccc2)nc1S(=O)(=O)c1ccc(Cl)cc1)NC1CCCCC1 was read as DT40 TDP1 CPT -2.7%, TDP1 block -5.9%, miR-21 act 0.8% and DT40 TDP1 no CPT -14.3%.
`CC1CCCCN1CC(O)COCCC12CC3CC(CC(C3)C1)C2` (stereo unspecified) gave DT40 TDP1 CPT 14.6µM*, TDP1 block 2.5%, miR-21 act -6.0%, uPA generation 0.3% and DT40 TDP1 no CPT 18.4µM*.
For COc1cc(C(=O)N2CCN(c3ccccc3)CC2)c([N+](=O)[O-])cc1OC the results were DT40 TDP1 CPT -9.6%, TDP1 block 0.0%, miR-21 act -2.3%, uPA generation 6.5% and DT40 TDP1 no CPT 5.3%.
Screening COc1ccc(N2CCN(CC(=O)N3CCC(C)CC3)CC2)cc1 returned DT40 TDP1 CPT -23.2%, TDP1 block 2.0%, miR-21 act -0.2% and DT40 TDP1 no CPT -0.7%.
CCOc1ccc2[nH]c(=O)c(CN(CCCN3CCOCC3)C(=O)Nc3ccc(F)cc3)cc2c1 was read as DT40 TDP1 CPT -2.2%, uPA generation -13.1% and DT40 TDP1 no CPT 10.5%.
Screening CC(C)Sc1nc2c(c(=O)[nH]c(=O)n2C)n1Cc1ccc(Cl)cc1 returned DT40 TDP1 CPT inconclusive, TDP1 block 4.2%, miR-21 act -38.1%, uPA generation -3.9% and DT40 TDP1 no CPT 25.9µM*.
`CCOCCn1cnc2sc(C(=O)Nc3nc(C)c(C(=O)OCC)s3)c(C)c2c1=O` gave TDP1 block 0.0% and miR-21 act -7.5%.
Screening COc1ccc(C(=O)Cn2c(C)nc([N+](=O)[O-])c2Br)cc1 returned DT40 TDP1 CPT 7.31µM*, miR-21 act 19.0%, uPA generation -14.0% and DT40 TDP1 no CPT 23.1µM*.
For Cc1nc(N2CCCC2)c2c(C(=O)N3CCN(c4ccccc4)CC3)c(C)oc2n1 the results were DT40 TDP1 CPT -6.6%, TDP1 block 3.2%, miR-21 act -2.7% and DT40 TDP1 no CPT -9.8%.
O=C(CCS(=O)(=O)c1nc(-c2ccc3c(c2)OCO3)cc(C(F)(F)F)n1)Nc1ccc(Br)cc1 was read as DT40 TDP1 CPT 4.11µM*, TDP1 block 2.9%, miR-21 act 27.4% and DT40 TDP1 no CPT 3.26µM*.
`Cn1c(C=O)c(C#CC(C)(C)O)c2ccccc21` gave DT40 TDP1 CPT inconclusive, TDP1 block -4.0%, uPA generation -4.1% and DT40 TDP1 no CPT inconclusive.
For Cc1cccc(NC2=NC(=S)N(c3cccc(C(=O)O)c3)C23CCCCC3)c1 the results were DT40 TDP1 CPT -5.6%, TDP1 block 0.0%, miR-21 act -7.4%, uPA generation -8.7% and DT40 TDP1 no CPT -4.8%.
`CC[C@H](C)NC(=O)CCCc1nnc2n(CCC(C)C)c(=O)c3sccc3n12` gave DT40 TDP1 CPT -25.8%, TDP1 block -7.7%, miR-21 act 7.5% and DT40 TDP1 no CPT inconclusive.
`Cc1cc(Nc2ccccc2Cl)nc(-c2ccccc2O)n1` gave DT40 TDP1 CPT inconclusive, miR-21 act -15.1%, uPA generation -4.7% and DT40 TDP1 no CPT inconclusive.
`COc1cc(/C=C/C=C2/CC/C(=C/C=C/c3ccc(O)c(OC)c3)C2=O)ccc1O` gave DT40 TDP1 CPT 2.31µM*, uPA generation -1.8% and DT40 TDP1 no CPT 2.59µM*.
`CCN(CC)S(=O)(=O)c1cccc(NC(=O)c2ccc(-n3nc(C)cc3C)cc2)c1` gave DT40 TDP1 CPT inconclusive, TDP1 block 4.6%, miR-21 act 25.8%, uPA generation -14.1% and DT40 TDP1 no CPT 23.1µM*.
Cc1ccc(C)c(OCC(=O)NCC(c2ccco2)N2CCCCC2)c1 (stereo unspecified) was read as DT40 TDP1 CPT inconclusive, TDP1 block 0.7%, uPA generation 0.8% and DT40 TDP1 no CPT inconclusive.
`Cn1c(SCc2cccc3ccccc23)nnc1-c1ccco1` gave DT40 TDP1 CPT 13µM*, TDP1 block 3.3%, miR-21 act -32.4%, uPA generation 1.1% and DT40 TDP1 no CPT inconclusive.
For O=[N+]([O-])c1ccc(COc2ccc(CN3CCCC3)cc2)cc1 the results were DT40 TDP1 CPT 16.4µM*, uPA generation inconclusive and DT40 TDP1 no CPT 18.4µM*.
Screening Cc1ccc(N=Cc2cccc(O)c2O)c(C)c1 returned DT40 TDP1 CPT 20µM*, TDP1 block 11.7%, miR-21 act 1.1% and DT40 TDP1 no CPT inconclusive.
